ASM inhibitor: human S-ASM enzyme inhibition; P17405; placental ASM, HMU-PC fluorogenic substrate, 60 min; Potency, µM (top dose mostly 57.5 µM), for the others: at the top dose activity change, negative = inhibition, most hits filed as inhibitors; 0.006% of 340,000 active
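Steps: dispense placental human ASM, pin compound, wait 10 min at room temperature, add HMU-PC0 substrate at 9 uM final, incubate 60 min at 37 °C, add stop solution raising pH to 10, read fluorescence.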
PLK1 PBD block: inhibitors of human PLK1 polo-box domain binding. 2.8% of 360,000 active. Plk1 PBD binding of FITC phosphopeptide, fluorescence polarization. Potency, µM, for inactives: max response, negative = inhibition, most hits filed as inhibitors. P53350; note: series mostly up to about 57 µM; % is set by controls: 0 for no effect and ±100 for the full control effect; nearly all actives have a fitted effect of over 65% in size
Pin1 inhibitor: human Pin1 inhibition; Q13526; Pin1 FP peptide displacement, HiFluor488, 10 min; Potency, µM (doses to about 115 µM), for the others: at the top dose activity, negative = inhibition, actives largely listed as inhibitors; 0.009% of 390,000 active; AID 504891; active = well fitted inhibition curve with a large enough effect in the polarisation, with a control signal flat, not every such curve was filed as active; inconclusive = small, poorly fitted or top-dose-only effect, or effect the other way, or a change in a side signal; inactive = no such curve, though single readings can be large or run the other way; the % refers to the polarisation; note: % is set by controls: 0 for no effect and ±100 for the full control effect
Target sequence (Q13526 whole entry, looked up): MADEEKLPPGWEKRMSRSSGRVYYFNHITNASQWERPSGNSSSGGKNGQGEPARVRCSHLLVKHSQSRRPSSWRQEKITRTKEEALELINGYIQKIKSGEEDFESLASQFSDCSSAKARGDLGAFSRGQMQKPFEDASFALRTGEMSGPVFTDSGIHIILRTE
TDP1 block: inhibitors of human tyrosyl-DNA phosphodiesterase TDP1; Q9NUW8; recombinant TDP1, AlphaScreen DNA substrate cleavage; Potency, µM (series often up to 130 µM), without a hit: at the highest dose activity change, negative = inhibition, most hits filed as inhibitors; 0.28% of 350,000 active; AID 485290; note: % is set by controls: 0 for no effect and ±100 for the full control effect; nearly all actives have a fitted effect of over 40% in size
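E. coli-derived human Tdp1, 1 nM final. Cpd preinc 15 min RT; substrate 15 nM final, 5 min RT; AS bead mix 10 ug/ml final, 10 min RT. Signal loss = tyrosine-FITC cleavage. No-enzyme wells = max signal.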
VDR inhibitor: inhibitors of human vitamin D receptor; P11473; VDR-SRC2-3 peptide fluorescence polarization, 2 h; Potency, µM, for the others: max response, negative = inhibition, actives largely listed as inhibitors; 0.93% of 400,000 active; AID 504847; note: % is set by controls: 0 for no effect and ±100 for the full control effect
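FP read-out; VDR + SRC2-3 coactivator peptide; 23 nl compound by pintool; 2 h RT incubation; reagents held at 4 deg C, protected from light.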
Tb PFK inh: T. brucei PFK enzyme inhibition; T. brucei PFK, ADP-Glo luminescence; Potency, µM (highest dose often 57.5 µM), for inactives: top-dose activity, negative = inhibition, most hits filed as inhibitors; 0.17% of 330,000 active;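 note: 0% = uninhibited 1x PFK enzyme wells and -100% = no-enzyme wells; nearly all actives have a fitted effect of over 60% in size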
Target sequence (O15648 whole entry, looked up): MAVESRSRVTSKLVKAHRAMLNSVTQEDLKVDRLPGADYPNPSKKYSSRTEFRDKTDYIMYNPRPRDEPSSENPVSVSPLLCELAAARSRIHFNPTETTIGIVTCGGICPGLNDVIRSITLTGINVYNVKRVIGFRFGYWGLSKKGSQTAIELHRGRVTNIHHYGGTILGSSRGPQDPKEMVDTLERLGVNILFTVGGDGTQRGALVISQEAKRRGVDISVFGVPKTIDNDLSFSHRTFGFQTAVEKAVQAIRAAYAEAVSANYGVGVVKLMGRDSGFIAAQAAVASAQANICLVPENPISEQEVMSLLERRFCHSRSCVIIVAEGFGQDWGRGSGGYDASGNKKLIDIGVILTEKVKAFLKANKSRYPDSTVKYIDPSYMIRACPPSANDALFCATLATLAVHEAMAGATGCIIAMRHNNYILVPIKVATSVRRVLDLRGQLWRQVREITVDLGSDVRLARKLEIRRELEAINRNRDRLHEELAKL
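Luminescent ADP detection (ADP-Glo, two-step: ATP depletion then ADP-to-ATP conversion for luciferase) reported PFK activity after 45 min room-temperature reaction of 1.25 nM enzyme with 0.5 mM F6P and 0.1 mM ATP at pH 8.0.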
VDR confirm: inhibits human vitamin D receptor, primary hit validation; Potency, µM, most hits filed as inhibitors; shares compounds with VDR inhibitor; VDR-coactivator inhibition assay, qHTS confirmation; 89% of 840 active; AID 602199
VDR FP: blocks human VDR-coactivator binding in fluorescein assay | Potency, µM (titrated, usually from 57.1 µM), inactives show top-dose activity change, negative = inhibition, most hits filed as inhibitors | shares compounds with VDR inhibitor | VDR-coactivator binding, fluorescein fluorescence polarization | AID 602200 | 48% of 840 active
VDR bla reporter: inhibits human VDR in beta-lactamase reporter cells; 23% of 840 active; shares compounds with VDR inhibitor; AID 602202; VDR beta-lactamase reporter cells, FRET ratio; cells co-treated with VDR agonist LG190178; Potency, µM (highest dose often 46.1 µM), inactives show at the highest dose activity change, negative = inhibition, most hits filed as inhibitors; note: % is set by controls: 0 for no effect and ±100 for the full control effect
VDR viability: cytotoxic in counter-screen for VDR inhibitors; 18% of 840 active; cytotoxicity counter-screen, cell viability, qHTS; shares compounds with VDR inhibitor; Potency, µM (top dose mostly 48.3 µM), without a hit: at the highest dose activity change, negative = cytotoxicity, usual class: cytotoxic;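 note: plate controls were DMSO for no effect and high-concentration cycloheximide for full effect; nearly all actives have a fitted effect of over 75% in size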
* = called active by the depositor; i = inactive; ? = inconclusive; / = not tested or not shown; [ ] = remark or other dose. Compounds with a hit are over-represented: about 3.1% of the library has one in this group of screens. Unless noted, calls come from the whole dose curve; as a rule, active = well fitted curve in the direction sought with a large enough effect; inconclusive = small, poorly fitted or top-dose-only effect, or another doubt; inactive = no such curve, though single readings can be large; an effect the other way counts as inactive or inconclusive. Potency is the fitted concentration of half-maximal effect.

SMILES | ASM inhibitor | PLK1 PBD block | Pin1 inhibitor | TDP1 block | VDR inhibitor | Tb PFK inh | VDR confirm | VDR FP | VDR bla reporter | VDR viability
O=C(CSc1ccc([N+](=O)[O-])cc1)Nc1cccc(S(=O)(=O)Nc2ccccc2F)c1 | -4.2% | 9.47µM* | -1.0% | 5.5% | 79.4µM* | ? | 18.9* | 22.4µM* | 21.4% | -9.4%
CC(=O)c1ccc([N+](=O)[O-])c(CS(=O)(=O)c2ccc(Cl)cc2)c1 | -0.6% | -6.5% | -4.5% | / | 0.1% | 6.5% | / | / | / | /
CN1C(=O)/C(=N\OC(=O)c2ccccc2Cl)c2ccccc21 | -3.8% | 2.67µM* | 4.5% | 2.5% | ? | 4.2% | 14.1* | 15.8µM* | ? | 2.2%
CC1(OC(=O)c2cnc3ccccc3n2)C(=O)C=C2C=C3CCCN3C=C2C1=O (stereo not drawn) | / | / | / | 5.8%[21 µM] | / | / | / | / | / | /
COc1ccc(Cn2c(CO)cnc2SCc2cccc(C)c2)cc1 | / | / | -2.6% | 8.9% | 7.0% | / | / | / | / | /
O=C(Oc1ccc(Br)cc1C(=O)/C=C/c1ccccc1F)c1ccco1 | -4.8% | -16.0% | 0.0% | / | 44.7µM* | / | ? | 7.08µM* | -8.6% | ?
COc1ccc(NC(=O)CSc2ncc3c(n2)-c2cc(Cl)ccc2N(Cc2ccccc2F)S3(=O)=O)cc1 | / | / | 29.0% | 2.6% | 2.8% | / | / | / | / | /
O=C(Nc1cccc(-c2nn3c(=O)cc(N4CCNCC4)nc3s2)c1)C1CCNCC1 | / | / | -5.7% | / | / | / | / | / | / | /
Cc1cccc(OCC(=O)NCc2n[nH]c(=O)c3ccccc23)c1 | -2.8% | -15.3% | -2.9% | / | -3.0% | -10.8% | / | / | / | /
S=c1[nH]nc(COc2ccccc2)n1/N=C/c1ccc(Cl)cc1Cl | -1.5% | ? | 4.0% | / | -5.5% | -3.2% | / | / | / | /
COc1ccc(-c2cc(N)n(S(=O)(=O)c3c(F)c(F)c(F)c(F)c3F)n2)cc1OC | -0.8% | 1.19µM* | ? | 9.2% | ? | 24.9% | 5.01* | 7.08µM* | 5.8µM* | 21.2µM*
COc1cccc(Cc2nc3ccccc3nc2SCC(=O)N2CCCc3ccccc32)c1 | / | / | 28.6% | 0.0% | 10.8% | / | / | / | / | /
O=C(NC1CCCCCC1)C(=S)N1CCOCC1 | 0.0% | 5.32µM* | -12.6% | -2.7% | 17.8µM* | -15.7% | 21.2* | ? | -4.4% | 21.9%
O=C(N/N=C/c1cccc(C(F)(F)F)c1)c1cc2c(s1)-c1ccccc1CC2 | i | -2.9% | -11.9% | 2.8% | -1.4% | 0.3% | / | / | / | /
COc1cc(/C=C2/N=C(C3CCCCC3)OC2=O)cc(OC)c1OC | 0.2% | -19.7% | 0.1% | 0.0% | 39.8µM* | 2.8% | 16.8* | 14.1µM* | 24.1% | 14.5%
COC(=O)C1=C(C(=O)OC)[C@@H]2N(Cc3ccccc3)c3ccccc3[C@@]23C[C@@H](C(=O)OC)N(S(=O)(=O)c2ccc(C#N)cc2)C3=N1 | / | / | / | 11.4%[21 µM] | / | / | / | / | / | /
Cc1ccc(Cc2nc3ccccc3nc2SCC(=O)Nc2ccc3c(c2)OCO3)cc1 | / | / | 2.5% | 2.7% | 12.1% | / | / | / | / | /
Cc1[nH]n(-c2ncc(-c3ccccc3)s2)c(=O)c1C(c1ccc(Br)cc1)C(C#N)C#N (stereo not drawn) | -7.4% | 2.67µM* | / | 5.8% | 35.5µM* | 2.2% | 7.52* | ? | ? | -17.5%
COc1cc(C(=O)O[C@H]2C/C(C)=C/CC/C(C)=C/[C@@H](O)C2C(C)C)ccc1O (stereo partly drawn) | / | / | / | 9.5% | -0.2% | / | / | / | / | /
Cc1ccc(CSc2cn(CC(=O)N3CCCCCC3)c3ccccc23)cc1 | / | / | -1.1% | 2.6% | -0.2% | / | / | / | / | /
CC1=C(CO)C(=O)OC([C@@H](C)C2CC[C@H]3C4C[C@H]5O[C@]56[C@@H](O)C=CC(=O)[C@]6(C)C4CC[C@]23C)C1 (stereo partly drawn) | -2.0% | -28.8% | 4.9% | / | 17.8µM* | 1.0% | 11.9* | 10µM* | 5.8µM* | ?
O=C(COc1ccc(Cl)cc1)Nc1sc2c(c1C(=O)Nc1cccc(Cl)c1)CCCC2 | / | / | 0.6% | 3.1%[12.3 µM] | ? | / | 7.94* | 7.94µM* | -6.9% | -4.4%
O=C1SC(Nc2ccccc2)C(=O)N1c1ccccc1 (stereo not drawn) | / | / | -2.4% | / | 13.8% | / | / | / | / | /
CC(=O)Nc1ccc(S(=O)(=O)Nc2ccc3c(c2)CCC3)cc1 | -1.7% | -2.9% | -10.3% | 2.7% | 9.6% | -3.2% | / | / | / | /
COC(=O)CC1=NN(c2ccc(OC)cc2)C(=O)/C1=C\c1ccc(Cl)cc1 | -18.2% | 2.38µM* | ? | 8.1% | 39.8µM* | 0.9% | 21.2* | ? | -4.9% | -10.1%
CCCC[C@H](NC(C)=O)C(=O)N[C@@H](CCC(=O)O)C(=O)N[C@@H](Cc1cnc[nH]1)C(=O)N[C@H](Cc1ccccc1)C(=O)N[C@@H](CCCN=C(N)N)C(=O)N[C@H](Cc1c[nH]c2ccccc12)C(=O)NCC(N)=O | / | / | / | 6.2% | 17.4% | / | / | / | / | /
CCOC(=O)c1ccc(CN(Cc2ccccc2C)S(=O)(=O)c2ccc(F)c(C)c2)cc1 | / | / | 6.6% | -5.2% | -7.3% | / | / | / | / | /
COC(=O)CSC1=NS(=O)(=O)c2ccccc21 | 1.0% | 2.99µM* | -0.7% | -1.1% | 31.6µM* | -6.1% | 8.44* | ? | 18.4% | -3.8%
